# From PubChem BioAssay
# Rows were chosen to be rich in hits. Some 4.3% of all compounds tested hit in one or more screens of this group.
# Autofluor counter: flagged as autofluorescent in microsphere protease counterscreen | compound autofluorescence counterscreen, microsphere flow cytometry; hits give high values | fluorescence intensity (test concentration not listed) | 360,000 tested, 3.1% active; in the data active = fluorescence intensity above about 16000; inconclusive = no clear call, values can overlap the other calls
# BoNT-A LC inh2: inhibitors of Botulinum neurotoxin A light chain protease; multiplex microsphere protease substrate cleavage, flow cytometry; inhibition, % at 10 µM; 360,000 tested, 0.17% active
# PfHsp40 rescue: compounds rescuing yeast from Plasmodium falciparum HSP40 toxicity | S. cerevisiae expressing PfHsp40, growth rescue, ATP luminescence | growth rescue, % at 12.5 µM | 340,000 tested, 0.68% active | AID 504582; in the data active = growth rescue above about 28%, passing the limit was not always enough; inconclusive = no clear call, values can overlap the other calls;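 also: yeast W303a lacking pdr1 and pdr3 grown in galactose medium; growth measured after three days at 30 °C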
# Anthrax LF inh2: inhibitors of Bacillus anthracis lethal factor protease | inhibition, % at 10 µM | multiplex microsphere protease cleavage assay, LF | 360,000 tested, 0.12% active
# MazEF act: MazEF (E. coli) toxin RNase activation. P0AE70. FAM/BHQ RNA-DNA oligo cleavage fluorescence, 5 h. activation, % at 20 µM. 350,000 tested, 0.32% active. AID 504720; in the data active = activation above about 50%
# Target sequence (P0AE70 whole entry, looked up): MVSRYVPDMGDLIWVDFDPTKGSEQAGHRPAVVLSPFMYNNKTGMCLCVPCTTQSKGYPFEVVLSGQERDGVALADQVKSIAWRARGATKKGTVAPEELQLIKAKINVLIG
# BoNT F protease: inhibitors of Botulinum neurotoxin F light chain protease; Multiplex microsphere protease cleavage assay, flow cytometry; inhibition, % at 10 µM; 360,000 tested, 0.22% active; AID 588497; in the data active = inhibition above about 35%, passing the limit was not always enough; inconclusive = no clear call, values can overlap the other calls
# Hits are given with their value; - = inactive; ? = inconclusive; . = not tested or not shown. Rule as the data show it, unless noted: active = inhibition above about 30%; inconclusive = no clear call, values can overlap the other calls; inactive = below that.
SMILES,Autofluor counter,BoNT-A LC inh2,PfHsp40 rescue,Anthrax LF inh2,MazEF act,BoNT F protease
C=CCn1c(SCC(=O)N2CCCC2)nc2cc(C(=O)NCC3CCCO3)ccc2c1=O (stereo unspecified),16153,-,-,-,-,-
Cc1cccnc1Sc1c([N+](=O)[O-])ncn1C,-,-,-,-,-,-
O=C(CCNS(=O)(=O)c1ccccc1C(F)(F)F)NCCCc1ccccc1,-,-,-,-,-,-
O=C(Nc1sccc1C(=O)NCc1ccco1)c1cccnc1,16659,?,-,-,-,-
COc1ccc(-n2c(SCC(=O)C(C)(C)C)nc3ccsc3c2=O)cc1,-,-,-,-,-,-
Cc1ccc([C@@H]2C[C@H]3[C@@H](CN2S(=O)(=O)c2ccc(Cl)cc2)C(=O)C[C@@H](c2ccc(Cl)cc2)N3S(=O)(=O)c2ccccc2C)cc1,-,-,.,-,-,-
Cc1ccccc1NC(=O)Cn1c(=O)n(C)c2ccccc21,21084,-,-,-,-,-
CCn1c(/C=C/N(C(C)=O)c2ccccc2)[n+](CC)c2ccc(Cl)cc21,-,-,-,-,-,-
CCCn1c(SCC(=O)C(C)(C)C)nc2ccccc21,-,-,-,-,-,-
O=C(CC[C@H]1O[C@@H](n2ccc(=O)[nH]c2=O)[C@H](O)[C@@H]1O)NCCN1CCOCC1,-,-,.,-,.,-
NS(=O)(=O)c1ccc(CNC(=O)COc2ccc3c4c(c(=O)oc3c2)CCCC4)cc1,-,-,-,-,165,-
CCOc1cc(C=O)ccc1OS(=O)(=O)c1ccc(NC(C)=O)cc1,-,-,-,-,-,-
Cc1ccc(NC(=O)C2(C)CCN2C(=O)CCC2CCCC2)cc1C (stereo unspecified),-,-,.,-,.,-
CC(=O)c1ccc(NC(=O)CCC(=O)OCC(F)(F)C(F)F)cc1,20248,?,-,-,-,-
Fc1ccc(/C=N/NC2=Nc3cccc4cccc2c34)cc1,-,-,-,-,110.3,-
Cc1ccccc1-c1nc(CN2CCC(C(=O)NCc3cccnc3)CC2)c(C)o1,22517,?,-,-,-,-
CCC1CCCCN1S(=O)(=O)c1ccc(C(=O)Nc2nnc(-c3cccs3)o2)cc1 (stereo unspecified),-,-,59.6,-,-,-
Cc1cc(C)n2nc(SCc3c(F)cccc3Cl)nc2n1,-,-,-,-,-,-
O=C1[C@@H]2[C@H](Cc3ccc(O)cc3)N[C@]3(C(=O)Nc4ccccc43)[C@@H]2C(=O)N1c1ccc(F)cc1,-,-,-,-,.,-
O=C(CSc1nc2[nH]c(=O)cc(O)c2s1)Nc1cc(Cl)cc(Cl)c1,-,-,-,-,-,-
COc1ccc(C2C(C(=O)c3ccccc3)N3c4ccccc4C=CC3C2[N+](=O)[O-])cc1 (stereo unspecified),-,?,-,?,62.6,?
O=C(NN1C(=O)c2ccccc2NC1c1ccc([N+](=O)[O-])o1)c1ccc(Br)cc1 (stereo unspecified),-,-,-,-,64,-
Cc1ccc(C(=O)C(OC(=O)CN2C(=O)c3ccccc3C2=O)c2ccccc2)cc1 (stereo unspecified),-,-,-,-,-,-
COc1ccc(/C=N/NC(=O)CSCC(=O)Nc2ccccc2)cc1OC,19130,?,-,-,-,-
COc1ccc2c(Cl)c(C(=O)N/N=C/c3cccnc3)sc2c1,-,-,-,-,-,-
SMILES,Autofluor counter,BoNT-A LC inh2,PfHsp40 rescue,Anthrax LF inh2,MazEF act,BoNT F protease
CC(=O)Nc1nc(SCc2ccc(Cl)cc2Cl)n[nH]1,19910,?,-,-,-,-
Cc1cccc(C)c1NC(=O)CSc1n[nH]c(=O)n1C1CC1,-,-,-,-,-,-
O=C(CSc1cccc[n+]1[O-])c1cc(Cl)ccc1Cl,-,-,80.2,-,-,-
COc1cccc(CNc2ncnc3ccc(-c4c(C)noc4C)cc23)c1,-,-,33,-,-,-
O=C(Nc1c(F)cc(F)cc1Br)C1CCCO1 (stereo unspecified),25313,-,-,-,-,-
O=C(O)CCCC(=O)Nc1cccc(-c2nc3ccccc3[nH]2)c1,16669,-,-,-,-,-
